High-throughput results as filed in PubChem BioAssay.
In the library only some 14% were active in any assay of this set; here they are far more common.
HCMV antiviral: qHTS Assay for inhibitors of the human cytomegalovirus (HCMV). HFF cells, HCMV-luciferase reporter, 72 h; hits give low values. activity change, negative = inhibition, % at 57.5 µM. actives 4.5% (n = 410,000). AID 1259415, 2018; in the data active means activity change below about -60%; inconclusive means no clear call, values can overlap the other calls; inactive means above about -39%
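Compounds were evaluated in HFFs infected with an HCMV luciferase reporter virus (MOI 1 PFU/cell). Luciferase in lysates collected 72 h post infection served as the replication measure.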
Pf growth 96h: Primary qHTS for delayed death inhibitors of the malarial parasite plastid, 96 hour incubation | AID 504834, 2011 | P. falciparum luciferase reporter growth, 96 h | Potency, µM (doses to about 28.7 µM), usual class: inhibitors | actives 6.9% (n = 320,000)
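Two-generation exposure (96 h) targets delayed-death phenotype. Reporter parasites carrying integrated firefly luciferase, in red cells at 2% hematocrit and 0.05% parasitemia final, kept at 37 C, 5% CO2; luminescence loss indicates inhibition.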
HCV inhibitor: qHTS Assay for Inhibitors of Hepatitis C Virus (HCV). Huh7.5.1 HCVcc-Cre infection, luciferase reporter, 44 h. Potency, µM (doses to about 41.8 µM), most hits filed as inhibitors. actives 3.4% (n = 340,000). AID 651820, 2012
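1,000 cells/well; 4 h culture; + compound; + HCVcc-Cre (~0.5 moi); 44 h; luciferase substrate, RT 15 min; read 15 sec.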
Pf growth 48h: Primary qHTS for delayed death inhibitors of the malarial parasite plastid, 48 hour incubation; P. falciparum luciferase growth in erythrocytes, 48 h; Potency, µM (highest dose often 28.7 µM), usual class: inhibitors; actives 5.9% (n = 310,000)
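Firefly luciferase activity from engineered P. falciparum reports growth; inhibitors lower the luminescent signal. Cultures contained 2% hematocrit erythrocytes at 0.1% final parasitemia.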
LASV entry inh: qHTS for Inhibitors of binding or entry into cells for Lassa Virus. Lassa virus pseudotype entry inhibition, cell reporter. Potency, µM (top dose mostly 37.9 µM), most hits filed as inhibitors. actives 1.2% (n = 300,000); calls by dose curve; tested in HEK293 cells; further: nearly all actives have a fitted effect of over 50% in size
Marburg entry inh: qHTS for inhibitors of binding or entry into cells for Marburg Virus | actives 1.8% (n = 300,000) | Marburg virus pseudotyped entry inhibition, cell reporter | Potency, µM (top dose mostly 37.8 µM), actives largely listed as inhibitors; calls by dose curve; tested in HEK293 cells
Of the large screens only hits and unclear results are named; the others gave an inactive call; ! = a repeat was not active. Unless noted, the call rests on the fitted dose curve; in most records, active means well fitted inhibition curve with a large enough effect; inconclusive means small, poorly fitted or top-dose-only effect, or another doubt; inactive means no such curve, though single readings can be large or run the other way.

CC1CC(C)CN(C(=O)c2ccc3c(c2NCCO)C(=O)c2ccccc2C3=O)C1 (stereo not given)	HCV inhibitor inconclusive, LASV entry inh inconclusive, Marburg entry inh 10µM (no result: Pf growth 96h, Pf growth 48h)
Cc1ccc2c(c1)-c1ncc(C(=O)c3cc(Br)ccc3O)cc1CO2	HCMV antiviral -90!, Pf growth 96h inconclusive, Pf growth 48h 1.7µM (no result: HCV inhibitor)
OC(CNCCNc1ncccc1C(F)(F)F)Cn1ccc2ccccc21 (stereo not given)	Pf growth 96h 1.9µM, HCV inhibitor inconclusive, Pf growth 48h 1.5µM (no result: LASV entry inh, Marburg entry inh)
CC(C)(C)OC(=O)N1CCC(c2c(C(=O)NCCN3CCCC3)cnn2-c2ccc(Cl)cc2)CC1	none (no result: Pf growth 96h, HCV inhibitor, Pf growth 48h, Marburg entry inh)
Cc1ccc(NC(=O)CSc2nc3ccc(NC(=O)c4ccco4)cc3s2)cc1	HCMV antiviral -62 (no result: Pf growth 96h, HCV inhibitor, Pf growth 48h)
COc1ccc(-c2nc(NCCCN(C)C)c3ccccc3n2)cc1	Pf growth 96h inconclusive, HCV inhibitor inconclusive, Pf growth 48h inconclusive (no result: LASV entry inh, Marburg entry inh)
CC1CCN(Cc2c(C(=O)N/N=C/c3ccccc3O)nnn2-c2nonc2N)CC1	HCMV antiviral -95.3, HCV inhibitor 3.55µM, Pf growth 48h inconclusive, LASV entry inh inconclusive, Marburg entry inh 3.16µM
COc1ccc(F)cc1S(=O)(=O)NCCc1c(C)[nH]c2c(Cl)cccc12	LASV entry inh inconclusive (no result: Pf growth 96h, HCV inhibitor, Pf growth 48h, Marburg entry inh)
COc1cc2[nH]c(=S)n(NC(=O)CC(C)C)c(=O)c2cc1OC	Pf growth 96h 10µM, LASV entry inh inconclusive
O=C(c1cc(-c2ccc(Br)cc2)nc2ccccc12)N1CCN(c2ccccc2O)CC1	Pf growth 96h 5.86µM, HCV inhibitor inconclusive, Pf growth 48h 5.86µM, LASV entry inh inconclusive, Marburg entry inh inconclusive
CN1CC(=O)Nc2cc(C(=O)O)ccc21	HCMV antiviral inconclusive (no result: Pf growth 96h, HCV inhibitor, Pf growth 48h, Marburg entry inh)
CCOC(=O)C(C)NC(=O)c1c2c(nc3ccccc13)C(=O)N(C1CCCCC1)C2 (stereo not given)	none (no result: Pf growth 96h, HCV inhibitor, Pf growth 48h, Marburg entry inh)
Cc1ccccc1CNc1nc(N(C)C)nc2c1cnn2C	LASV entry inh inconclusive (no result: Pf growth 96h, HCV inhibitor, Pf growth 48h, Marburg entry inh)
CCOC(=O)c1c(NC(=O)CSc2c[nH]c3ccccc23)sc2c1CCC2	HCV inhibitor inconclusive, LASV entry inh inconclusive, Marburg entry inh inconclusive
O=C(NCCN1CCCCCC1)C1CCCN1S(=O)(=O)c1cccc2nsnc12 (stereo not given)	Pf growth 96h inconclusive, Pf growth 48h 1.7µM
COc1cccc(/C=N/N2CCN(C3c4ccccc4-c4ccccc43)CC2)c1O	Pf growth 96h inconclusive, Pf growth 48h 13µM (no result: LASV entry inh, Marburg entry inh)
O=C(NC1CCS(=O)(=O)C1)c1cccc(Br)c1 (stereo not given)	none
N#Cc1ccc2c(=O)n(-c3ccccc3)sc2c1	none (no result: Pf growth 96h, HCV inhibitor, Pf growth 48h, LASV entry inh, Marburg entry inh)
CC1CCN(S(=O)(=O)c2ccc3c(c2)oc(=O)n3CC(=O)NCc2ccc(F)cc2)CC1	HCMV antiviral -97, Marburg entry inh inconclusive (no result: Pf growth 96h, HCV inhibitor, Pf growth 48h)
Cn1c(=O)c(=O)n(C)c2cc(N3CCCC3)c(NC(=O)c3ccccc3F)cc21	none (no result: Pf growth 96h, HCV inhibitor, Pf growth 48h)
CN(CCc1ccccc1)C(=O)c1ccc(NC(=O)Cc2cccc(NC(=O)C3CCN(C(=O)CCc4ccccc4)CC3)c2)cc1	none (no result: Pf growth 96h, Pf growth 48h, LASV entry inh, Marburg entry inh)
S=C(Nc1cc(Cl)cc(Cl)c1)NC1CCN(Cc2ccccc2)CC1	HCMV antiviral -100, Pf growth 96h inconclusive, HCV inhibitor 10µM, Pf growth 48h 5.9µM (no result: LASV entry inh, Marburg entry inh)
Cc1ccc(NC(=O)COC(=O)CN2C(=O)c3ccccc3C2=O)cc1	none (no result: LASV entry inh, Marburg entry inh)
O=C(N1CCCCC1)N1CCC(c2nc3ccccc3[nH]2)CC1	none (no result: LASV entry inh, Marburg entry inh)
CC(C(=O)NCc1ccccc1)n1c(-c2ccc3c(c2)CCO3)nc2ccccc21 (stereo not given)	none (no result: Pf growth 96h, HCV inhibitor, Pf growth 48h, LASV entry inh, Marburg entry inh)
CCc1nc2c(OCc3ccc(S(C)(=O)=O)cc3)cccn2c1N(C)C(=O)c1ccccc1F	none (no result: Pf growth 96h, HCV inhibitor, Pf growth 48h, LASV entry inh, Marburg entry inh)
C[C@H]1CN([C@@H](C)CO)C(=O)Cc2cc(NC(=O)CCC(F)(F)F)ccc2O[C@H]1CN(C)S(=O)(=O)c1ccc(F)cc1	HCMV antiviral -99.8 (no result: Pf growth 96h, Pf growth 48h, LASV entry inh, Marburg entry inh)
CCOC(=O)C(C)CC(C)C(=O)N1CCOCCOCCN(C(=O)C(C)CC(C)C(=O)OCC)CCOCC1 (stereo not given)	Pf growth 48h inconclusive
CCn1cc(C(=O)NCCCN(C)C)c(=O)c2cc(F)c(N3CCN(C)CC3)cc21	Pf growth 48h inconclusive, Marburg entry inh inconclusive
CC1CCCN(CCCNC(=O)c2ccc3c(c2)N(Cc2ccc(Cl)cc2)C(=O)c2ccccc2S3(=O)=O)C1 (stereo not given)	HCMV antiviral -100, LASV entry inh inconclusive, Marburg entry inh inconclusive (no result: Pf growth 96h, HCV inhibitor, Pf growth 48h)
CCCc1c(C(=O)N/N=C/c2c[nH]c3ccccc23)nnn1-c1nonc1N	none (no result: Pf growth 96h, HCV inhibitor, Pf growth 48h, LASV entry inh, Marburg entry inh)
CCOC(=O)c1noc2nc(C)n(CC(=O)Nc3ccc(Br)cc3C)c(=O)c12	none (no result: Pf growth 96h, HCV inhibitor, Pf growth 48h, Marburg entry inh)
CC(C)CC(N)c1csc(Nc2ncccn2)n1 (stereo not given)	none (no result: Pf growth 96h, HCV inhibitor, Pf growth 48h, LASV entry inh, Marburg entry inh)
C=CCn1c(SCC(=O)NCC)nnc1-c1cc2c(s1)CCC(CC)C2 (stereo not given)	HCMV antiviral -67.9, HCV inhibitor inconclusive
CCOc1cc(CNCCSc2nnnn2-c2ccccc2)cc(Cl)c1OC	Marburg entry inh inconclusive (no result: Pf growth 96h, HCV inhibitor, Pf growth 48h)
CCOC(=O)Cn1c(COc2ccccc2OC)[n+](C)c2ccccc21	HCV inhibitor inconclusive (no result: Pf growth 96h, Pf growth 48h, LASV entry inh, Marburg entry inh)
CCCn1c2ccccc2c2cnn(CC(=O)NCCN(CC)CC)c(=O)c21	Marburg entry inh inconclusive
O=C(Cn1nnc(-c2ccc(S(=O)(=O)N3CCCC3)cc2)n1)Nc1ccccc1-n1cccc1	Pf growth 96h inconclusive, Pf growth 48h 9.28µM
O=C(c1ccccc1)c1ccc(OCCOCCN2CCN(Cc3ccccc3)CC2)cc1	HCV inhibitor 14µM, Pf growth 48h inconclusive, Marburg entry inh inconclusive
Cc1cc(C(C)(C)C)oc1C(=O)N(CC(=O)NC1CCCC1)c1c(C)cccc1C	Pf growth 96h inconclusive, HCV inhibitor 10µM, Pf growth 48h inconclusive, LASV entry inh inconclusive, Marburg entry inh 10.3µM
